Results as given in ChEMBL document CHEMBL3988442, “University of Dundee, Small-Polar-MMV Screening Library” (2021).
Hit rate of the full screen: of about 53,000 compounds, about 900 (1.7%) showed an effect of 50% or more. Many of the other results were omitted from the sample, so strong results are more common in it than they were.

These molecules were tested on Mycobacterium tuberculosis (assay: Cornell - Phenotypic assay to identify agents that inhibit growth of Mycobacterium tuberculosis). Settings: 10 mM as filed; unlikely as a test dose.
Format: functional
Parameters: scale not given: direction of the effect not stated beside the values

| Compound | Percent Effect |
| --- | --- |
| COc1cc(CC2CC(C(N)=O)=NO2)cc2c1OCO2 (stereo not drawn) | 13.11% |
| CC(=O)OC1CN(c2nc3c(C(F)(F)F)cccc3s2)C1 | 5.311% |
| Cc1nn(C(C)C)c2cnn(CC(=O)N3CCSCC3)c12 | -7.998% |
| COCc1nc(CNc2cc(C)nc(N3CCCCC3)n2)no1 | -11.46% |
| Cc1cnc(CN(C)Cc2cccc(OC(F)(F)F)c2)cn1 | -8.651% |
| Cc1ccc(CN2CC[C@@H]3[C@@H]2CCN3C(=O)Cc2cccs2)o1.O=C(O)C(F)(F)F | 2.395% |
| O=C(Nc1cccc(F)c1)NC1CCN(Cc2ccncc2)CC1 | 26.05% |
| Cc1nn(C)cc1-c1cc(C(F)(F)F)n(CCCN)n1 | -15.46% |
| CCn1ncc(-c2cc(C(F)(F)F)nc(N3CCC(N)CC3)n2)c1C | 50.19% |
| Cc1cc2nc(C(C)C)cc(N3CCSCC3)n2n1 | -12.34% |
| CC(NC(=O)NCCNc1ccccn1)c1cccs1 (stereo not drawn) | -14.12% |
| CNC(C)Cc1ccccc1Sc1ccc(O)cc1.Cl (stereo not drawn) | 105.4% |
| CC[C@H](Nc1nc(C(C)C)nc2c1cnn2C)c1ccccc1 | 70.75% |
| CCOc1ccc(NC(=O)Cn2cc(I)cn2)cc1 | 8.752% |
| COc1cccc(N2CCN(CC(O)c3cc(C)ccc3C)CC2)c1 (stereo not drawn) | -17.91% |
| O=C(CNc1ccc(OC2CCOC2)cc1)NCc1cccs1 (stereo not drawn) | 8.02% |
| O=C(Cn1ccc2ccccc21)N1CCC(Oc2ncccc2Br)CC1 | 58.45% |
| Cn1ccc2c(NC(=O)Cn3ncc4c(c3=O)CCCC4)cccc21 | 50.09% |
| O=C(Nc1cccc(OCc2cccc(F)c2)c1)C1COCCO1 (stereo not drawn) | 108% |
| Cn1nccc1-c1cncc(C2CCCN(S(C)(=O)=O)C2)n1 (stereo not drawn) | 20.84% |
| CC(=O)N1CCCN(C(=O)c2cnn(-c3ccccc3Cl)c2)CC1 | -28.49% |
| O=C(c1cnccn1)N1CC(S(=O)(=O)c2ccc(Cl)cc2)C1 | 17.17% |
| CN1CCN(C)C(CNC(=O)N(C)Cc2ccc(Cl)c(F)c2)C1 (stereo not drawn) | 12.24% |
| Cc1noc(C)c1CNC(=O)N1CCCC(C)CC1 (stereo not drawn) | 12.27% |
| CNc1ccc(C2CN(c3cc(C)ncn3)CCO2)nc1 (stereo not drawn) | 34.11% |
| CN(Cc1ccco1)[C@@H]1CN(C(=O)C2CCOCC2)C[C@@H]2CCCO[C@@H]21.O=C(O)C(F)(F)F | -2.901% |

| Compound | Percent Effect |
| --- | --- |
| O=C(C[S+]([O-])Cc1csc(C2CCCC2)n1)Nc1ccccc1 (stereo not drawn) | 105.1% |
| N#Cc1ccc(S(=O)(=O)Nc2ccccc2C#N)cn1 | 63.63% |
| Cn1cccc1CN(C(=O)CC(CC(=O)O)c1cccs1)C1CC1 (stereo not drawn) | 104.7% |
| O=S(=O)(Cc1ccccc1)NCCNc1ccc(-n2cccc2)nn1 | 12.63% |
| Cc1ccc(CN2C[C@H](OCCN(C)C)[C@H]3COC[C@H]32)o1.O=C(O)C(F)(F)F.O=C(O)C(F)(F)F | 19.04% |
| CCc1ccccc1NC(=O)c1cnn(C)c1C | 25.28% |
| COCc1nc2cc(NCc3cc[nH]n3)ccc2o1 | 106.8% |
| O=C(O)c1cc(NS(=O)(=O)c2ccccc2F)ccc1N1CCSCC1 | -53.64% |
| CCC(CN1CCCC1)n1cncc1-c1cnn(-c2ccc(F)cc2)c1.Cl (stereo not drawn) | 20.09% |
| COC(=O)CCCN(C)C(c1cccnc1)c1ccc(F)cc1F (stereo not drawn) | 105.8% |
| O=S(=O)(c1cccnc1)N1CCC(OCCCc2ccccc2)C1 (stereo not drawn) | 55.63% |
| O=C1CO[C@H]2CN(Cc3cccc(F)c3F)C[C@@H]2N1C1CCOCC1 | -21.84% |
| Cc1nn(C)c2c(=O)n(CC(=O)NCCC(C)C)ccc12 | 2.416% |
| Cl.O=C(CCn1c(C(F)(F)F)cc2cccnc21)N1CCCC1 | -14.31% |
| Cc1ncc(C(=O)OCC2CCN(c3ccccc3)C2)s1 (stereo not drawn) | -13.58% |
| CCOc1ccccc1C(=O)NCCc1ccoc1 | 23.58% |
| Cc1nc(N2CCCC2)nc2c1CCN(Cc1nccn1C)CC2.O=C(O)C(F)(F)F | 0.1901% |
| C/N=C1\c2cc3cc(OC)ccc3n2CCN1C.Cl | -3.392% |
| CN(C)c1nccnc1C1CCN(c2cnccn2)CC1 | 17.38% |
| Cc1ccc(-n2cc(S(=O)(=O)Nc3cccc(C(=O)O)c3C)cn2)cc1 | 9.419% |
| O=C(COC[C@]12COC[C@H]1CN(C1CCC1)C2)N1CCCC1.O=C(O)C(F)(F)F | -23.94% |
| CC(C)C1SCC(=O)Nc2c1c(O)nn2C1CCCCC1 (stereo not drawn) | 13.37% |
| COCc1nc2cc(NCc3ccncc3)ccc2o1 | 39.69% |
| COCc1nc(C(=O)N2CCCC2c2noc(C)n2)cs1 (stereo not drawn) | -28.82% |
| Nc1nc2c(s1)C(c1c(F)cccc1Cl)CC(=O)N2 (stereo not drawn) | 103.5% |
| CS(=O)(=O)N1CC(c2n[nH]c3ncccc23)C1 | -14.19% |

| Compound | Percent Effect |
| --- | --- |
| CC(C)c1nn(C)c(N(C)C)c1CNCC(O)c1ccccc1 (stereo not drawn) | 39.56% |
| Cc1ccc(CN2Cc3c(C(=O)N4CCOCC4)nn(C)c3C2)s1.O=C(O)C(F)(F)F | 15.84% |
| CC(C)c1nnc(CN(C)C(c2ccccc2)c2ccc(F)cc2)o1 (stereo not drawn) | 32.65% |
| COCc1nc2cc(NCc3csc(C)n3)ccc2o1 | 107.6% |
| O=C(c1cc(Cn2ccc3ccccc32)[nH]n1)N1CCC[C@H]1CO | 36.89% |
| Cc1nc(C)c(C(=O)N2CCc3cc(F)ccc3C2C)o1 (stereo not drawn) | -6.74% |
| CC(C)c1nc(O)c2nnn(C[C@@H]3CCCN(Cc4ccsc4)C3)c2n1 | 7.526% |
| CN1CCCC(c2cccc(-c3ccccc3F)n2)C1 (stereo not drawn) | 55.32% |
| CNc1oc(-c2ccc(S(=O)(=O)N(C)C)o2)nc1C#N | 17.81% |
| Cc1cc(-c2cnc(N3CCC(O)CC3)nc2-c2cccnc2C)on1 | -33.62% |
| NC(=O)CN1CCC2(CC1)C[C@@H](O)[C@H](c1ccccc1)NC2=O | -49.18% |
| O=C(CCn1ccc(=O)[nH]c1=O)N1CCC(Oc2ncccc2Cl)CC1 | 20.85% |
| CC(C)NC(=O)[C@@]12CCO[C@@H]1CCN(Cc1ccc3c(c1)OCO3)C2.O=C(O)C(F)(F)F | -5.39% |
| COc1cccc(CN2CCCC(Cn3nc(C)nc3C)C2)c1 (stereo not drawn) | 16.57% |
| CN1C[C@@H](C(=O)NC(C)(C)C)[C@@]2(COc3ccc(F)cc3C2=O)C1 | 28.72% |
| Cn1cc(NC(=O)N2CCC(NS(C)(=O)=O)CC2)ccc1=O | 73.41% |
| CC(C)c1n[nH]c(C2CN(C(=O)c3ncoc3C(C)C)CCO2)n1 (stereo not drawn) | -2.194% |
| CCc1ccc(CN(Cc2ccccc2)CC(C)CO)nc1 (stereo not drawn) | 46.77% |
| Cc1ccccc1CN1CCC(NCC2CNc3ccnn3C2)CC1 (stereo not drawn) | 54.71% |
| Cc1cc(-c2nccs2)nc(C2CCN(Cc3cccs3)CC2)n1 | 25.07% |
| CN(C)c1ncc(NS(=O)(=O)c2ccc(OC(F)(F)F)cc2)cn1 | 23.91% |
| Cc1ccc(CNCc2cccc3cn[nH]c23)c(OC2CCOC2)c1 (stereo not drawn) | 31.88% |
| COCCCN(Cc1ccccn1)S(=O)(=O)c1ccc(OC)cc1 | -5.527% |
| CCS(=O)(=O)NCCNc1cc(-n2cccc2)ncn1 | 13.54% |
| CS(=O)(=O)N1CCCC12CCCN(S(=O)(=O)c1cc(F)cc(F)c1)C2 (stereo not drawn) | 2.906% |
| O=S1(=O)CCC(S(=O)(=O)c2cccc(S(=O)(=O)N3CCCC3)c2)C1 (stereo not drawn) | 4.254% |

| Compound | Percent Effect |
| --- | --- |
| Cc1occc1C(=O)Nc1ccnc(OC2CCOC2)c1 (stereo not drawn) | 6.262% |
| CC(=O)NCCC1CCCCN1S(=O)(=O)c1cccc(Cl)c1 (stereo not drawn) | -47.8% |
| O=C(c1cc(C2CC2)on1)N1C[C@H]2CC[C@](O)(c3ccccc3F)[C@H]2C1 | 7.092% |
| CCS(=O)(=O)CC(=O)Nc1cc(-c2cccc(F)c2F)n[nH]1 | 15.94% |
| CNC(=O)C1CCCN(C(=O)c2cncs2)C1 (stereo not drawn) | 43.16% |
| NC(=O)N1CCCN(Cc2cc(F)cc(Br)c2)CC1 | 17.84% |
| CCN(CC(C)C#N)C(=O)CNc1cc(Cl)ccc1C(N)=O (stereo not drawn) | -0.05585% |
| CC(C)(C)C(=O)N1C[C@@H](F)[C@@H](OCc2nc3ccccc3o2)C1 | 16.14% |
| CCN1CCN(C(=O)NCc2cccnc2-n2cccn2)CC1 | -23.25% |
| Cc1noc(C)c1-c1nc(N(C)C)ncc1-c1cnccn1 | -5.73% |
| COC(=O)C1=NN2C(=NS(=O)(=O)c3ccccc32)N1 | 46.07% |
| Cc1nn(C)cc1NC(=O)CC1CCN(CCc2ccccc2)CC1 | 6.464% |
| CN(C)CCN1C(=O)CCC12CCN(C(=O)c1cccnc1)CC2.O=C(O)C(F)(F)F.O=C(O)C(F)(F)F | 1.557% |
| O=C(c1ccccn1)N1CCC(Oc2ncccc2Cl)CC1 | 37.07% |
| CC(C)(C)CC(=O)N1CCC(c2nn(CCN)c3nccnc23)C1 (stereo not drawn) | -1.305% |
| Cc1cnc(-c2nc(NC3CCCC3)ncc2-c2onc(C)c2C)cn1 | 7.273% |
| CC(C)Nc1nc(N2CCCC2)nc2c1CN(C(C)C)CC2 | 61.73% |
| Cc1cccc(C(=O)N2C[C@H](NS(C)(=O)=O)[C@@H]3OCCC[C@@H]32)n1 | 2.201% |
| CC1c2ncc(COCC3CC3)n2CCN1C(=O)c1ccnn1C (stereo not drawn) | 18.95% |
| Cc1noc(NC(=O)CCNC(=O)c2ccc(Br)cc2)n1 | -19.08% |
| Cc1nc2ccnn2c(C)c1CCC(=O)N1CCN2CCCCC2C1 (stereo not drawn) | -1.576% |
| O=C(CNc1cc2c(cc1Cl)OCCCO2)NCc1ccc(F)cc1 | -2.409% |
| CC(C)n1ccc2c(NC(=O)c3n[nH]c4c3CCC4)cccc21 | 48.39% |
| Cc1[nH]c2c(C)cccc2c1CC(=O)N(C)CCN(C)C.O=C(O)CC(O)(CC(=O)O)C(=O)O | 27.37% |
| O=C(C[S+]([O-])Cc1cccc(Cl)c1)NC1CCCC1 (stereo not drawn) | 37.46% |
